High-throughput results deposited in PubChem BioAssay by Fisher Drug Discovery Resource Center.
In the library only some 0.24% were active in any assay of this set; here they are far more common.
NPYLR7 agonist: activates Aedes aegypti NPYLR7 receptor; HEK293T NPYLR7/Galpha15, GCaMP6s calcium fluorescence; activation, % at 10 µM; hit rate 0.15% among 270,000; in the data active = activation above about 40%;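 also: 0% = vehicle and 100% = reference agonist at the receptor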
hcGAS inh: blocks human cGAS activity; Q8N884; recombinant h-cGAS, ATP depletion, Kinase-Glo luminescence; inhibition, % at 12.5 µM; hit rate 0.081% among 290,000; AID 1259398;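 also: 0% = vehicle reaction and 100% = reaction without DNA for no activity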
Target sequence (Q8N884 whole entry, looked up): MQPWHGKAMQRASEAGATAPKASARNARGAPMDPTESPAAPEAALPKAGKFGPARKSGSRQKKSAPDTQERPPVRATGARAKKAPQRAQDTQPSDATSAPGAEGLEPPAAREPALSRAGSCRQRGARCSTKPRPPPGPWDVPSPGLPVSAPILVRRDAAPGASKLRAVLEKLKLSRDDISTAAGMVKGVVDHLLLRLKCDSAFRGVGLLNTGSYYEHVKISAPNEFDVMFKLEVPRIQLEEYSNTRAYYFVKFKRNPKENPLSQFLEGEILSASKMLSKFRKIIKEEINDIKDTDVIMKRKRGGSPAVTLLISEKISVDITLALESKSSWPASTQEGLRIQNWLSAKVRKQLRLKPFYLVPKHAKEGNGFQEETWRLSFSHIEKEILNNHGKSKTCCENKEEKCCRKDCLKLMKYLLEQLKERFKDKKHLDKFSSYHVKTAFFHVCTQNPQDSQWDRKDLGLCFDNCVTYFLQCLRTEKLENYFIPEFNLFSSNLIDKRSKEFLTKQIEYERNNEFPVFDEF
mcGAS lum: inhibitors of mouse cGAS; inhibition, % at 12.5 µM; recombinant cGAS, Kinase-Glo ATP depletion luminescence; AID 1259399; hit rate 0.15% among 160,000;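 also: 0% = negative control wells and 100% = reference inhibitor with no enzyme activity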
An asterisk follows results filed as active; . = no result given; + = active, no number; ! = not confirmed by another sample. Rule as the data show it, unless noted: active = inhibition above about 40%; inactive = the rest.

SMILES	NPYLR7 agonist	hcGAS inh	mcGAS lum
OCCN(CCO)c1nc(N2CCCCC2)c2nc(N(CCO)CCO)nc(N3CCCCC3)c2n1	75*!	1	-3
Cn1c(/C(C#N)=C/c2ccc(N3CCOCC3)o2)nc2ccccc21	126*	-18	.
NC(=O)NN=Cc1cc(Br)cc(Br)c1O	1	8	.
COCCNC(=O)Cn1nc2c(c1NC(=O)Cc1ccccc1Cl)CSC2	-3	-4	-7
CC(=O)N1CCc2c(sc(NC(=O)C3=COCCO3)c2-c2nc3ccccc3s2)C1	3	-4	.
CCCc1cc(=O)n2[nH]c(COC)c(-c3ccc(C)cc3)c2n1	-17	-5	.
O=C1NN=C(c2ccccc2)C/C1=N/Nc1ncnc2ccccc12	7	-2	-9
O=C(Cc1ccc2c(c1)CCC2)NCC1CCN(c2ccccc2)C1 (configuration not stated)	49*	1	0
COc1cc(C=C(C#N)S(=O)(=O)c2cc(Br)ccc2Br)ccc1O	170*	-2	.
O=C(Nc1nc2ccc3ccccc3c2s1)c1ccc(Br)s1	-1	-8	.
COc1cc(/C=C/c2nc3ccccc3o2)cc(Cl)c1O	334*	-3	-13
N#CC(C(=O)C(F)(F)F)c1nc2ccccc2s1 (configuration not stated)	1	44*	.
Cc1oc(-c2cccs2)nc1-c1nccn1Cc1noc(C(C)C)n1	.	-6	-9
CC(=O)Nc1sc2c(c1-c1nc3ccccc3s1)CCN(Cc1ccccc1)C2	197*	-3	-7
N#CC(C#N)=C1C=C2C=C(N3CCCCC3)CCC2CC1 (configuration not stated)	116*	-12	-5
CCN(CC)CCCC(C)Nc1c2ccc(Cl)cc2nc2ccc(OC)cc12 (configuration not stated)	67*	64*!	29
Oc1cc(O)c2c(c1)O[C@H](c1ccc(O)c(O)c1)[C@H](O)C2	-19	19	.
COc1ccc(N2C(=O)C(c3c(C)[nH]n(-c4ccc(Cl)cc4)c3=O)=C(N3CCN(C)CC3)C2=O)cc1	34	-8	-5
CC(NC(=O)c1cc2c(s1)-c1ccccc1OC2)c1ccc(Br)cc1 (configuration not stated)	-10	1	-4
COc1ccc(-n2ccnc2-c2ccc(C#CC(C)(C)O)cc2)cn1	57*	-8	.
N#CC(C#N)=Cc1cn[nH]c1-c1cc2ccccc2o1	-1	19	46*
Cc1cccc(N2C(=O)c3cccc4c(N)ccc(c34)C2=O)c1	77	4	-1
CCOC(=O)c1ccc2c(c1)sc(=NC(=O)c1ccc3ncsc3c1)n2CC(=O)OC	6	-6	.
O=C(Nc1cccc(-c2nnco2)c1)C1CCCCC1	86*	-6	.
Nc1ncnc2c1ncn2[C@@H]1O[C@H](CO)[C@@H](O)[C@H]1O	52*	1	.
SMILES	NPYLR7 agonist	hcGAS inh	mcGAS lum
CC1=C(C(=O)OCC(C)C)C(c2ccccc2[N+](=O)[O-])NC(=O)N1C (configuration not stated)	-1	-7	-5
N#CC(C#N)=C1C=C2C=C(N3CCN(Cc4ccccc4)CC3)CCC2CC1 (configuration not stated)	47*	-5	.
CCCS(=O)(=O)Nc1cccc(NC(=O)Cc2ccc(C)cc2)c1C	-1	-2	.
O=C(O)CSc1ccc2c3c(cccc13)C(=O)c1ccccc1-2	94*	76*	66*
CSCCC(=O)NC1CCCN(c2ncccn2)C1 (configuration not stated)	23	-12	.
N#CC1C(=N)SC(=N)C(C#N)C1c1ccc(F)cc1F (configuration not stated)	0	18	24
CC(C)(C)C(=O)C=c1[nH]c(=O)c(=Cc2ccc3c(c2)OCO3)s1	5	-5	.
CC(C)NCC(O)c1cc(O)cc(O)c1 (configuration not stated)	32	-6	-5
O=C(O)CCN1C(=O)/C(=C/c2ccc(O)cc2)SC1=S	92*	-4	0
Brc1c(Br)c(Br)c2[nH]cnc2c1Br	4	19	16
Cc1ccc(Cl)cc1NC(=O)Cn1c2ccccc2c(=O)c2ccccc21	-1	1	.
CNc1nc(NCc2ccccc2)c2sccc2n1	8	-7	.
O=C(CCl)Nc1ccc([N+](=O)[O-])cc1Cl	-1	-7	60*
CC(NCC1CCC1)c1ccccc1 (configuration not stated)	-7	-3	.
Cc1ccccc1-c1ncc(CNC2C=CS(=O)(=O)C2)s1 (configuration not stated)	23	-10	.
CCCCCCCCCCCCNC(=O)c1c(O)c2ccccc2[nH]c1=O	-3	45*	-3
CCCCCc1ccc(C(=O)Nc2nnc(SCc3cccc(OC)c3)s2)cc1	.	-3	-4
Nc1ccc(Oc2ccc([N+](=O)[O-])cc2)cc1	-11	1	.
CC1(C)CC(c2nccn2CCOc2ccccc2)CCO1 (configuration not stated)	2	-5	.
O=C(CN1CCCCCC1)NCCn1nnc2ccccc21	8	2	.
COc1cccc(-c2nc3ccc(Cl)cn3c2NCc2ccccc2)c1	-5	-2	-4
Cc1ccc(C(=O)Nc2ccc3c(c2)C(=O)c2ccccc2C3=O)cc1	-1	-8	.
O=c1[nH]c(SCCO)nc2sc3c(c12)CCCC3	40*	-1	-6
CC(C)NCC(O)c1ccc(O)c(O)c1 (configuration not stated)	15	-1	-4
Cc1cc(C)nc(N=C(N)N2CCc3ccccc3C2)n1	-6	-2	-6
SMILES	NPYLR7 agonist	hcGAS inh	mcGAS lum
C=CCOC(=O)c1sc(N2C(=O)C(O)=C(C(=O)c3cccs3)C2c2ccccc2OC)nc1C (configuration not stated)	7	-3	-1
Cc1ncc(C(=O)NCCN2CCC(C)CC2)c(Cl)c1Br	11	-7	.
Nc1ccc2oc(=O)[nH]c2c1	2	-9	-6
Cc1cc(C(=O)N2CCC(n3cnc4cc(C(F)(F)F)ccc43)CC2)no1	3	-7	-7
CC1(C)[C@H]2CC=C(CN3CCC(n4nccc4NC(=O)c4ccc5c(c4)OCO5)CC3)[C@@H]1C2	.	-6	-11
CN(C)/C=C1\C(=O)N(c2c(Cl)cccc2Cl)c2cc(C=C(C#N)C#N)ccc21	125*	-38	.
CNC(=S)NN(C)c1cc(C)nc(C)n1	.	-1	.
CCOc1ccccc1N1CCN(C(=O)c2cc(-c3ccccc3Cl)nc3cc(C(C)(C)C)nn23)CC1	-6	-9	-8
CCOc1ccc(NC(C)=O)cc1	71*!	-4	.
CC(C(=O)O)N1C(=O)/C(=C\c2ccc(O)cc2)SC1=S (configuration not stated)	62*	0	2
O=C1/C(=C/c2cc3cc(Br)ccc3o2)Oc2c1ccc(O)c2CN1CCN(CCO)CC1	72*	-2	-3
Cc1cc(Cl)ccc1NC(=O)c1nc(C)n2c1CCCC2	-4	3	.
